Data on twelve sequences can be found in PMC8384837, “Expanding the binding specificity for RNA recognition by a PUF domain”.

Assay in all cases: yeast three-hybrid, YBZ-1, SC-Leu-His + 0.5 mM 3-AT, 4 days
Common to all, as to details: tags: N-Gal4 AD-HA kept; label: inside an RPR1-promoter hybrid RNA with tandem MS2 sites; ssRNA

In one test the target is PUM1 PUF domain R7-RAR (Homo sapiens, UniProt Q14671 828-1176, S1079R;N1080A;E1083R). In outline:
(§1)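 The interaction score is the log change in how often each variant appears, from input to selection. Frequencies came from PCR-amplified, Illumina-sequenced repeat regions of Pumilio-1 PUF domain libraries grown in strain YBZ-1 (LexA–MS2 coat fusion, HIS3 reporter) alongside matching RNA elements. Input plates were SC-Leu and selection plates were SC-Leu-His + 0.5 mM 3-AT, each for four days, and the log2 calculation used a pseudocount of 1 where a variant was absent.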

Another test addresses PUM1 PUF domain R7-QFR (Homo sapiens, UniProt Q14671 828-1176, S1079Q;N1080F;E1083R). In outline: as §1
In a further test the target is PUM1 PUF domain R7-LNS (Homo sapiens, UniProt Q14671 828-1176, S1079L;E1083S). In outline: as §1
In another test the target is PUM1 PUF domain R7-CRR (Homo sapiens, UniProt Q14671 828-1176, S1079C;N1080R;E1083R). In outline:
as §1

Another test addresses PUM1 PUF domain R7-RRR (Homo sapiens, UniProt Q14671 828-1176, S1079R;N1080R;E1083R). In outline:
as §1

A further test deals with PUM1 PUF domain R7-LSC (Homo sapiens, UniProt Q14671 828-1176, S1079L;N1080S;E1083C). In outline:
as §1

The next test deals with PUM1 PUF domain R4-TPN (Homo sapiens, UniProt Q14671 828-1176, N971T;H972P;Q975N). The gist of the method:
as §1

A further test has as its target PUM1 PUF domain R4-PFS (Homo sapiens, UniProt Q14671 828-1176, N971P;H972F;Q975S). In outline: as §1
Another test deals with PUM1 PUF domain R4-PWS (Homo sapiens, UniProt Q14671 828-1176, N971P;H972W;Q975S). In outline:
as §1

The target in the next test is PUM1 PUF domain R5-DWW (Homo sapiens, UniProt Q14671 828-1176, C1007D;R1008W;Q1011W). The gist of the method: as §1
Another test has as its target T1, PUM1 PUF domain R6-NWV (Homo sapiens, UniProt Q14671 828-1176, Y1044W;Q1047V).
T1 sequence: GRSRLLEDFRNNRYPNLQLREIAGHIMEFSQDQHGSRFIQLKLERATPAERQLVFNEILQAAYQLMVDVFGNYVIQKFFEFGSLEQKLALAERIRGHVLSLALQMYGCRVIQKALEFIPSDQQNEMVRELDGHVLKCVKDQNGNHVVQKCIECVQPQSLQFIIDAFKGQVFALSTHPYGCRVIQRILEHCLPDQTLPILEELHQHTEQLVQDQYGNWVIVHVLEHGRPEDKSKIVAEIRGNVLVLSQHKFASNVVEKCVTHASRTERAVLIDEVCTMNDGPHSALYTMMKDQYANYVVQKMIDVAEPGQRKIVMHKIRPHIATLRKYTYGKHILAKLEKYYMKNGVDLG
In outline:
as §1

The target of another test is PUM1 PUF domain R1-TRR (Homo sapiens, UniProt Q14671 828-1176, S863T;Q867R). In outline: as §1
The target of a further test is PUM1 PUF domain R3-SHG (Homo sapiens, UniProt Q14671 828-1176, C935S;R936H;Q939G). The gist of the method: as §1
For the next test, the target named is PUM1 PUF domain R5-RST (Homo sapiens, UniProt Q14671 828-1176, C1007R;R1008S;Q1011T). The gist of the method:
as §1

Another test has as its target PUM1 PUF domain R4-WSH (Homo sapiens, UniProt Q14671 828-1176, N971W;H972S;Q975H). The gist of the method: as §1
The target in the next test is T2, PUM1 PUF domain R6-IFQ (Homo sapiens, UniProt Q14671 828-1176, N1043I;Y1044F).
T2 sequence: T1 sequence with N216I, W217F, V220Q
The gist of the method: as §1

A further test concerns the target PUM1 PUF domain R8-MHK (Homo sapiens, UniProt Q14671 828-1176, N1122M;Y1123H;Q1126K). In outline: as §1
A further test has as its target T3, PUM1 PUF domain R6-SFG (Homo sapiens, UniProt Q14671 828-1176, N1043S;Y1044F;Q1047G).
T3 sequence: T1 sequence with N216S, W217F, V220G
In outline: as §1

The target of another test is PUM1 PUF domain R8-SYW (Homo sapiens, UniProt Q14671 828-1176, N1122S;Q1126W). In outline:
as §1

The next test has as its target PUM1 PUF domain R4-WGM (Homo sapiens, UniProt Q14671 828-1176, N971W;H972G;Q975M). The gist of the method: as §1

Numbering of substitutions follows the chain as printed.

Sequence of PUM1 PUF domain R4-TPN (Q14671 828-1176 N971T/H972P/Q975N): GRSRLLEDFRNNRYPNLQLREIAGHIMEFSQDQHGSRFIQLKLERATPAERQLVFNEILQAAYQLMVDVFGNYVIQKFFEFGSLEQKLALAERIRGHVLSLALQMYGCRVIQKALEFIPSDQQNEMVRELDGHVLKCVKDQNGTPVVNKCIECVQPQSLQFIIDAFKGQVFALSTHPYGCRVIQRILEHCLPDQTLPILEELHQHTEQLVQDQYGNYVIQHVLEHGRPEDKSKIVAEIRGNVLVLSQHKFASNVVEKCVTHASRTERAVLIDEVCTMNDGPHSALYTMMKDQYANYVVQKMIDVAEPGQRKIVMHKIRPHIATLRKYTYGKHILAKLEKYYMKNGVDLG

For the sequence “GGCUAGAACUAGUGGAUCCCCCGGCGCCCGGCGGCUCGAGCCCGGGUAAGUCUAAAUAGUCUGCAUGCCGCCGGGCGCCAUGCCUGCAGGUCGACUCUAGAAAACAUG”, the binding signal with PUM1 PUF domain R7-RAR was 1.83 log2 enrichment (interaction score); with PUM1 PUF domain R7-QFR, 2.43 log2 enrichment (interaction score); in the test with PUM1 PUF domain R7-LNS, 0.35 log2 enrichment (interaction score); with PUM1 PUF domain R7-CRR, 0.18 log2 enrichment (interaction score); in the test with PUM1 PUF domain R7-RRR it was 3.52 log2 enrichment (interaction score).
For the sequence “GGCUAGAACUAGUGGAUCCCCCGGCGCCCGGCGGCUCGAGCCCGGGUAAGUUUAAAUAGUCUGCAUGCCGCCGGGCGCCAUGCCUGCAGGUCGACUCUAGAAAACAUG”, the binding signal is 4.56 log2 enrichment (interaction score) with PUM1 PUF domain R7-RAR; 5.15 log2 enrichment (interaction score) in the test with PUM1 PUF domain R7-LNS; 4.33 log2 enrichment (interaction score) in the test with PUM1 PUF domain R7-LSC; 2.87 log2 enrichment (interaction score) with PUM1 PUF domain R7-CRR; 3.77 log2 enrichment (interaction score) with PUM1 PUF domain R7-RRR.
For the sequence “GGCUAGAACUAGUGGAUCCCCCGGCGCCCGGCGGCUCGAGCCCGGGUAAGUGUACAUAGUCUGCAUGCCGCCGGGCGCCAUGCCUGCAGGUCGACUCUAGAAAACAUG”, the binding signal with PUM1 PUF domain R4-TPN was 4.27 log2 enrichment (interaction score); with PUM1 PUF domain R4-PFS it was 5.13 log2 enrichment (interaction score); in the test with PUM1 PUF domain R4-PWS, 4.61 log2 enrichment (interaction score).
Take “GGCUAGAACUAGUGGAUCCCCCGGCGCCCGGCGGCUCGAGCCCGGGUAAGUGUGAAUAGUCUGCAUGCCGCCGGGCGCCAUGCCUGCAGGUCGACUCUAGAAAACAUG”: the binding signal in the test with PUM1 PUF domain R5-DWW is 5.08 log2 enrichment (interaction score).
Take “GGCUAGAACUAGUGGAUCCCCCGGCGCCCGGCGGCUCGAGCCCGGGUAAGUGAAAAUAGUCUGCAUGCCGCCGGGCGCCAUGCCUGCAGGUCGACUCUAGAAAACAUG”: the binding signal with PUM1 PUF domain R6-NWV is 3.35 log2 enrichment (interaction score).
As to “GGCUAGAACUAGUGGAUCCCCCGGCGCCCGGCGGCUCGAGCCCGGGUAAGUGUAAAUCGUCUGCAUGCCGCCGGGCGCCAUGCCUGCAGGUCGACUCUAGAAAACAUG”, the binding signal with PUM1 PUF domain R1-TRR is 4.23 log2 enrichment (interaction score).
Regarding “GGCUAGAACUAGUGGAUCCCCCGGCGCCCGGCGGCUCGAGCCCGGGUAAGUGUAAUUAGUCUGCAUGCCGCCGGGCGCCAUGCCUGCAGGUCGACUCUAGAAAACAUG”, the binding signal with PUM1 PUF domain R3-SHG was 0.72 log2 enrichment (interaction score).
Consider “GGCUAGAACUAGUGGAUCCCCCGGCGCCCGGCGGCUCGAGCCCGGGUAAGUGUCAAUAGUCUGCAUGCCGCCGGGCGCCAUGCCUGCAGGUCGACUCUAGAAAACAUG”, for which the binding signal with PUM1 PUF domain R5-RST was 2.91 log2 enrichment (interaction score).
Turning to “GGCUAGAACUAGUGGAUCCCCCGGCGCCCGGCGGCUCGAGCCCGGGUAAGUGUAAAUAGUCUGCAUGCCGCCGGGCGCCAUGCCUGCAGGUCGACUCUAGAAAACAUG”, the binding signal with PUM1 PUF domain R4-WSH was 1.11 log2 enrichment (interaction score); with PUM1 PUF domain R6-IFQ it was 3.62 log2 enrichment (interaction score); in the test with PUM1 PUF domain R4-TPN it was 5.21 log2 enrichment (interaction score); with PUM1 PUF domain R8-MHK it was 2.63 log2 enrichment (interaction score); with PUM1 PUF domain R6-SFG, 4.88 log2 enrichment (interaction score); with PUM1 PUF domain R4-PWS, 6.05 log2 enrichment (interaction score). For the same sequence, the figures for the binding signal with PUM1 PUF domain R8-SYW and with PUM1 PUF domain R3-SHG were 3.33 log2 enrichment (interaction score) and 3.6 log2 enrichment (interaction score), respectively.
Take “GGCUAGAACUAGUGGAUCCCCCGGCGCCCGGCGGCUCGAGCCCGGGUAAGUGUAUAUAGUCUGCAUGCCGCCGGGCGCCAUGCCUGCAGGUCGACUCUAGAAAACAUG”: the binding signal in the test with PUM1 PUF domain R4-WGM was 2.85 log2 enrichment (interaction score); in the test with PUM1 PUF domain R4-WSH, 4.36 log2 enrichment (interaction score); with PUM1 PUF domain R4-TPN, 3.42 log2 enrichment (interaction score); with PUM1 PUF domain R4-PFS it was 4.11 log2 enrichment (interaction score).
In the case of “GGCUAGAACUAGUGGAUCCCCCGGCGCCCGGCGGCUCGAGCCCGGGUAAGUGUAAAUUGUCUGCAUGCCGCCGGGCGCCAUGCCUGCAGGUCGACUCUAGAAAACAUG”, the binding signal with PUM1 PUF domain R1-TRR is 3.12 log2 enrichment (interaction score).
For “GGCUAGAACUAGUGGAUCCCCCGGCGCCCGGCGGCUCGAGCCCGGGUAAGUGUAAGUAGUCUGCAUGCCGCCGGGCGCCAUGCCUGCAGGUCGACUCUAGAAAACAUG”, the binding signal with PUM1 PUF domain R3-SHG is 2.83 log2 enrichment (interaction score).
